Screen size: about 16,000 compounds; about 4,000 (25%) were called active. About 26% were inconclusive and are not listed. A selection follows. Unmarked numbers belong to inactive results. Calls follow the shape of the dose curve; as a rule, active = well fitted curve in the direction sought with a large enough effect; inconclusive = small, poorly fitted or top-dose-only effect, or effect the other way; inactive = no such curve, though single readings can be large or run the other way.
The compounds below were run against Cytochrome P450 2C9 (Homo sapiens) (UniProt P11712) (assay: Cytochrome panel assay with activity outcomes). Conditions: recombinant CYP, pro-luciferin dealkylation, luminescence, p450-cyp2c9; series mostly up to 57.1 µM; activity, negative = inhibition: at the top concentration.
Sequence of Cytochrome P450 2C9 (Homo sapiens) (P11712 whole entry, looked up): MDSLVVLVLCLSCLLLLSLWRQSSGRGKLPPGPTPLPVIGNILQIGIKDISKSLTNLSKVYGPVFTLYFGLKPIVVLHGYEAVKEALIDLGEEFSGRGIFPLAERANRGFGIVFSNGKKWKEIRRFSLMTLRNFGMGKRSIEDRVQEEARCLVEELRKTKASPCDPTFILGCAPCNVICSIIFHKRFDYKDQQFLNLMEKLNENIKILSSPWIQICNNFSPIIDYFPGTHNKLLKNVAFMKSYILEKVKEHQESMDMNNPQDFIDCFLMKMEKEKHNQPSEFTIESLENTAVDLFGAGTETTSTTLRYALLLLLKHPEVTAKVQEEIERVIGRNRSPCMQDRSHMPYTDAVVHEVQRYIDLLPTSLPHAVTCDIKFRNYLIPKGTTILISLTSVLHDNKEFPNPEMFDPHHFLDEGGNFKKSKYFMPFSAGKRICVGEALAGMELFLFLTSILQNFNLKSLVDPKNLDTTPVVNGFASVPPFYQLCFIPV
% is scaled to controls: 0 for no effect and ±100 for the full control effect.

SMILES	activity, negative = inhibition	AC50
COc1ccc(NC(=O)COC(=O)Cn2c(C)nc3ccccc32)cc1OC	-22.4%	–
CN(C)C(=O)c1ccc(-c2cncnc2NCc2cccs2)cc1	-0.243% [at 2.29 µM]	–
CCOc1ccc(C2=Nn3c(nnc3-c3ccco3)SC2)cc1	–	2.24 µM (active)
NC(N)=N[C@@H]1C(O)[C@H](N=C(N)N)[C@@H](O)C(O)[C@H]1O (some centres not stated)	13.6% [at 11.4 µM]	–
COc1ccc(-c2nc3cnc(Nc4ccccc4)nc3n(CCC#N)c2=O)cc1	7.37%	–
CCC(Sc1nc2n[nH]c(C)c2c(=N)n1-c1cccc(Cl)c1)C(=O)NCCOC (configuration not stated)	–	4.47 µM (active)
Cn1cccc1C(=O)N1CCC2(CC1)CN(Cc1cc(C(F)(F)F)cc(C(F)(F)F)c1)C2	–	15.8 µM (active)
CCN(CCO)C[C@H]1CCC[C@H]2CCCC[C@@H]21	1.06% [at 11.4 µM]	–
C/C(CC/C(C)=N/O)=N/O	-9.93% [at 11.4 µM]	–
O=c1c(Cl)c(N2CCN(S(=O)(=O)c3ccc(F)cc3)CC2)cnn1-c1cccc(Cl)c1	-28.2%	–
COc1ccc2c(c1)N(CC[C@H]1CCCCN1C)c1ccccc1S2	-3.81% [at 11.4 µM]	–
CCCCN1C(=O)C(NC(=O)C2CC2)(C(F)(F)F)C2=C1CC(C)(C)CC2=O (configuration not stated)	–	6.31 µM (active)
O=C1CC(c2ccc(F)cc2)Cc2nc(NCC3CCCO3)ncc21 (configuration not stated)	–	12.6 µM (active)
COC(=O)[C@@H]1C[C@H]1[C@@H](NC(=O)Oc1ccc(F)cc1)c1ccccc1	–	3.98 µM (active)
O=C(O)CC/C=C\C[C@@H]1CO[C@H](c2ccccc2Cl)O[C@@H]1c1ccccc1O	-16.7%	–
Cc1c(NC(=O)CSc2nnc3c4ccccc4n(CCc4ccccc4)c3n2)c(=O)n(-c2ccccc2)n1C	–	0.708 µM (active)
CCc1ccccc1OC[C@@H](O)CN[C@H]1CCCc2ccccc21	18.2%	–
COc1cccc(Nc2ncc3nc(C)c(=O)n(C4CC4)c3n2)c1	-17.1%	–
N#Cc1cccc(-c2nc3cnc(Oc4cccc(Cl)c4)nc3n(C3CC3)c2=O)c1	–	3.16 µM (active)
CCOc1cccc(OCCCNCCCOC)c1	-2.75%	–
Cc1cc(Cl)ccc1Nc1sc(C(=O)c2cc3cc(Cl)ccc3o2)c(N)c1C#N	–	1.26 µM (active)

SMILES	activity, negative = inhibition	AC50
COc1cccc(-c2nnc3n2N=C(C(C)(C)C)CS3)c1	–	17.8 µM (active)
CCc1ccccc1NC(=O)CSc1nc(-c2ccccc2)nn1C(=O)c1cccc([N+](=O)[O-])c1	–	0.447 µM (active)
Cn1c(=O)c2c(nc(NCCNc3nc4c(c(=O)n(C)c(=O)n4C)n3C)n2C)n(C)c1=O	3.94% [at 11.4 µM]	–
Clc1ncccc1-c1nc2ccccc2n1Cc1ccccc1	–	15.8 µM (active)
CNC(=S)Nc1ccc2nc(C)c(C)nc2c1	-19.6%	–
Cc1ccc(COc2ccc(Br)cc2/C=N/O)cc1	–	2.82 µM (active)
CC(Oc1ccc(O)cc1)(P(=O)(O)O)P(=O)(O)O	-4.37%	–
Cn1c(CNS(=O)(=O)c2ccc(Cl)cc2)n[nH]c1=S	-14.4%	–
CC(C)[C@H]1C(=O)C(C(N)=O)=C(O)[C@]2(O)C(=O)C3=C(O)c4c(O)ccc(N(C)C)c4C[C@H]3C[C@@H]12	-5.14%	–
CN(C)c1ncnc2ccc(-c3ccoc3)cc12	-6.22% [at 2.29 µM]	–
NC(=O)[C@H]1CC2(CC(c3cccc(NC(=O)c4ccccc4)c3)=NO2)CN1C(=O)[C@H]1CCC(=O)N1 (some centres not stated)	-2.82%	–
CCOC(=O)[C@H](CCc1ccccc1)N[C@@H](C)C(=O)N1CCC[C@H]1C(=O)O	28% [at 25.6 µM]	–
COCC(=O)N1CCC[C@@]2(CCN(C(c3ccccc3)c3ccccc3)C2)C1	-20.6%	–
Cc1ccccc1-c1cncnc1NCc1ccccc1	-7.47% [at 2.29 µM]	–
CCOCC(=O)Nc1c(C(=O)Nc2ccccc2OC)oc2ccccc12	-15.3%	–
CO/N=C\[C@@H](NS(=O)(=O)c1ccc(C)cc1)[C@H](C)/C=C\CC(=O)OC	-27.4% [at 11.4 µM]	–
O=C(CNS(=O)(=O)c1ccc(Br)s1)N1CCC(N2CCCCC2)CC1	-20.1%	–
CN(C)/C=C/C(=O)c1ccc(F)cc1	-17.2%	–
O=C(O)COc1ccc(OCCNC[C@@H](O)COc2ccccc2)cc1	21.8%	–
CC(C)CN1CCCC2(CCN(C(=O)c3cccn3C)CC2)C1	5.73%	–
C/C(=N\NC(=S)Nc1cccc(C)c1)c1ccccc1	–	6.31 µM (active)

SMILES	activity, negative = inhibition	AC50
CC1Cc2ccccc2N1C(=O)CN1C(=O)COc2ccccc21 (configuration not stated)	–	11.2 µM (active)
C[N+](C)(C)CCCCCC[N+](C)(C)C	10.1%	–
O=C(c1cc(C(F)(F)F)cc(C(F)(F)F)c1)N1CCC2(CCN(Cc3ccccc3)CC2)CC1	-0.296%	–
CC(C)=CCC/C(C)=C/CO/N=C1/C[C@@H](O)[C@@H](O)[C@@H]2[C@@H]3C(=O)N(Cc4ccc5c(c4)OCO5)C(=O)[C@H]3CC[C@@H]12	-23.6% [at 11.4 µM]	–
CNC(=O)NC(=O)CSc1nnc(-c2ccco2)n1Cc1ccccc1	–	inactive
COc1ccccc1CCn1c(=O)c(-c2ccc(Cl)cc2)nc2cncnc21	–	3.98 µM (active)
c1ccc(-c2noc(CSc3nnnn3C3CCCCC3)n2)cc1	–	3.55 µM (active)
FC(F)(F)c1ccccc1-c1nc(NCc2cccs2)c2ccccc2n1	-25.9% [at 2.29 µM]	–
O=C(c1cccc(F)c1)N1CCC2(CC1)CCN(c1ccc(-c3ccccc3)cc1)CC2	5.13%	–
O=C(c1cnccn1)N1CCC2(CCCN(c3ncccn3)C2)CC1	-7.23%	–
CN(C)Cc1ccccc1-c1nccc(Nc2ccc(F)cc2)n1	6.01% [at 2.29 µM]	–
COc1ccccc1/C=C/C=N/N1CCN(Cc2cccc3ccccc23)CC1	25.5%	–
O=CN[C@@H](Cc1cnc[nH]1)C(=O)O	-3.85% [at 11.4 µM]	–
CNC[C@@H](SC)c1ccc(O)c(O)c1	0.961% [at 11.4 µM]	–
CC(C)(C)NC(=O)CN(Cc1cccs1)C(=O)CCC(=O)Nc1nccs1	-15.4%	–
CO[C@@H]1COC(=O)[C@H](CCSC)NC(=O)C/C=C\[C@@H](C)COC(=O)[C@@H]2CCCN2C(=O)C/C=C\[C@H]1C	13.2% [at 11.4 µM]	–
N#Cc1c(N)nc2c(c1-c1cccc(O)c1)CCCCCC2	–	8.91 µM (active)
CCn1c(CCNC(=O)c2ccc(Cl)cc2Cl)n[nH]c1=S	0.368%	–
COc1ccc(NC(=O)CSc2nnc(Cc3cccn3C)n2CCc2ccccc2)c(OC)c1	–	11.2 µM (active)
O=C(c1ccncc1)N1CCC2(CC1)CN(Cc1cc(C(F)(F)F)cc(C(F)(F)F)c1)C2	-8.19%	–
